PubChem BioAssay (EPA / NIEHS)
“And” between values parts separate entries of the source, which are not always exact repeats. Equal values may be shown once. Where a structure was tested more than once in an assay, its records may differ in their call. The source made the active and inactive calls. How the source made its calls: active means hit-call score of the fitted dose curve at least 0.9, where 1 is the maximum; inactive means score below 0.9.

Columns and labels:
[1] = read-out: Vascular cell adhesion molecule 1 (VCAM1), VCAM1 (gene 7412); assay: BSK_BF4T_VCAM1: BioMAP Diversity Plus: BF4T Assay for Vascular cell adhesion molecule 1 (VCAM1) Biomarker Activity (AID 2284249); conditions: primary human bronchial epithelial cells with fibroblasts
How it was run: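 Cell-surface VCAM-1 quantified by ELISA after 24 h chemical exposure of human bronchial epithelial/dermal fibroblast co-cultures, with SRB staining in parallel wells for cytotoxicity; DMSO baseline, positive-direction fitting.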

[2] = read-out: Collagen I, COL1A1 (gene 1277); assay: BSK_hDFCGF_CollagenI: BioMAP Diversity Plus: hDFCGF Assay for Collagen I Biomarker Activity (AID 2284250); conditions: primary human foreskin fibroblasts
How it was run: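 Readout: Collagen I by ELISA after 24 h compound treatment of primary human foreskin fibroblasts. Endpoint analysed for increases relative to DMSO; total protein by SRB in parallel wells flagged cytotoxicity.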

[3] = read-out: Interferon-inducible T-cell alpha chemoattractant (ITAC), CXCL11 (gene 6373); assay: BSK_hDFCGF_ITAC: BioMAP Diversity Plus: hDFCGF Assay for Interferon-inducible T-cell alpha chemoattractant (ITAC) Biomarker Activity (AID 2284251); conditions: primary human foreskin fibroblasts
How it was run: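 Measured by ELISA, the chemokine level serves as the endpoint in human skin fibroblast primary cultures 24 h after compound addition. Increases relative to DMSO-treated wells define activity.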

[4] = read-out: Plasminogen activator inhibitor-1 (PAI1), SERPINE1 (gene 5054); assay: BSK_KF3CT_PAI1: BioMAP Diversity Plus: KF3CT Assay for Plasminogen activator inhibitor-1 (PAI1) Biomarker Activity (AID 2284252); conditions: primary human keratinocytes with fibroblasts
How it was run: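 In this co-culture of primary human keratinocytes and foreskin fibroblasts, PAI-1 was measured by ELISA at 24 h and fitted upward from DMSO.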

[5] = read-out: Monocyte Chemoattractant Protein-1 (MCP1), CCL2 (gene 6347); assay: BSK_IMphg_MCP1: BioMAP Diversity Plus: IMphg Assay for Monocyte Chemoattractant Protein-1 (MCP1) Biomarker Activity (AID 2284253); conditions: primary human endothelial cells with macrophages
How it was run: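 ELISA readout of MCP-1 at 24 hours in IMphg co-cultures of venular endothelial cells and macrophages, normalised to DMSO; parallel cultures stained with sulforhodamine B for overt cytotoxicity.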

[6] = read-out: Interleukin-8 (IL8), CXCL8 (gene 3576); assay: BSK_KF3CT_IL8: BioMAP Diversity Plus: KF3CT Assay for Interleukin-8 (IL8) Biomarker Activity (AID 2284254); conditions: primary human keratinocytes with fibroblasts
How it was run: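 IL-8 read-out: ELISA, 24 h post-dose, human skin primary co-culture (keratinocytes + foreskin fibroblasts). DMSO = baseline; positive-direction fit.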

[7] = read-out: Macrophage Inflammatory Protein-1 Alpha (MIP1a), CCL3 (gene 6348); assay: BSK_IMphg_MIP1a: BioMAP Diversity Plus: IMphg Assay for Macrophage Inflammatory Protein-1 Alpha (MIP1a) Biomarker Activity (AID 2284255); conditions: primary human endothelial cells with macrophages
How it was run: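 MIP-1a protein levels were quantified by ELISA after 24 h treatment of human endothelial cell–macrophage co-cultures, compared with DMSO. Parallel cultures were fixed with TCA and stained with 0.1% SRB to gauge overt cytotoxicity.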

[8] = read-out: Plasminogen activator inhibitor-1 (PAI1), SERPINE1 (gene 5054); assay: BSK_MyoF_PAI1: BioMAP Diversity Plus: MyoF Assay for Plasminogen activator inhibitor-1 (PAI1) Biomarker Activity (AID 2284256); conditions: primary human lung fibroblasts
How it was run: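 MyoF lung fibroblasts, human primary; compound 24 h; PAI-1 ELISA; positive-direction fit vs DMSO baseline; parallel SRB total-protein staining for cytotoxicity.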

CD69, CD69 (gene 969) = assay: BSK_IMphg_CD69: BioMAP Diversity Plus: IMphg Assay for CD69 Biomarker Activity (AID 2284257); conditions: primary human endothelial cells with macrophages
How it was run: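 Readout is ELISA for CD69 in primary human venular endothelial cell/macrophage co-culture, taken at 24 h post-dosing. SRB staining of parallel cultures gauged overt cytotoxicity; signal increase versus DMSO defined activity.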

[9] = read-out: Eotaxin 3, CCL26 (gene 10344); assay: BSK_BF4T_Eotaxin3: BioMAP Diversity Plus: BF4T Assay for Eotaxin 3 Biomarker Activity (AID 2284258); conditions: primary human bronchial epithelial cells with fibroblasts
How it was run: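 ELISA measurement of Eotaxin-3 after 24 h chemical exposure in a bronchial epithelial/dermal fibroblast co-culture, with DMSO as baseline. Parallel SRB staining (0.1% SRB after 10% TCA fixation, 560 nm) flagged overt cytotoxicity.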

Measured: AC50

O=C(O)C(F)(F)C(F)(F)C(F)(F)OC(F)(C(F)(F)F)C(F)(F)F
inactive: [1] | [2] | [3] | [4] | [5] | [6] | [7] | [8] | CD69, CD69 (gene 969) | [9]
active: [6] 16.5 µM

NC(=O)C(F)(F)C(F)(F)C(F)(F)C(F)(F)C(F)(F)C(F)(F)C(F)(F)F
active: CD69, CD69 (gene 969) 23.5 µM
inactive: [1] | [2] | [3] | [4] | [5] | [6] | [7] | [8] | CD69, CD69 (gene 969) | [9]

CNS(=O)(=O)C(F)(F)C(F)(F)C(F)(F)C(F)(F)C(F)(F)C(F)(F)C(F)(F)C(F)(F)F
inactive: [1] | [2] | [3] | [4] | [5] | [7] | [8] | CD69, CD69 (gene 969)
active: [4] 7.81 µM | [6] 8.13 µM and 9.41 µM | [9] 3.88 µM and 220 nM

OC(O)C(F)(F)C(F)(F)F
inactive: all assays above

O=S(=O)(O)CCC(F)(F)C(F)(F)C(F)(F)C(F)(F)C(F)(F)C(F)(F)C(F)(F)C(F)(F)F
inactive: [1] | [2] | [3] | [4] | [5] | [6] | [7] | [8] | CD69, CD69 (gene 969)
active: [3] 30 µM | [6] 30 µM | CD69, CD69 (gene 969) 30 µM | [9] 15.1 µM and 8.3 µM

OCCCC(F)(F)C(F)(F)C(F)(F)C(F)(F)C(F)(F)C(F)(F)C(F)(F)C(F)(F)F
active: [1] 13.9 µM and 16.8 µM | [3] 7.67 µM and 5.74 µM | [4] 12.7 µM and 9.08 µM | [5] 18.5 µM and 21.1 µM | [6] 17.1 µM and 13.7 µM | [7] 41 µM and 56.7 µM | [8] 16.5 µM and 11.1 µM | CD69, CD69 (gene 969) 40.1 µM and 48.6 µM | [9] 24.7 µM and 24.9 µM
inactive: [2]

NC(=O)C(F)(F)C(F)(F)C(F)(F)C(F)F
inactive: all assays above

OCC(O)CC(F)(F)C(F)(F)C(F)(F)C(F)(F)C(F)(F)C(F)(F)C(F)(F)C(F)(F)F (centres undefined)
inactive: all assays above

FC(F)(F)C(F)(F)C(F)(F)C(F)(F)C(F)(F)C(F)(F)C(F)(F)CCI
inactive: [1] | [2] | [3] | [4] | [5] | [6] | [7] | [8] | CD69, CD69 (gene 969) | [9]
active: [3] 3.33 µM

OCC(F)(F)C(F)(F)C(F)(F)CO
inactive: [1] | [2] | [3] | [4] | [5] | [6] | [7] | [8] | CD69, CD69 (gene 969) | [9]
active: [3] 9.21 µM

CCN(CC)c1ccc2c(c1)Oc1cc(N(CC)CC)ccc1C21OC(=O)c2ccccc21
inactive: [8]

CCN(CC)c1ccc(C=O)cc1
inactive: [8]

O=C1C=CC(=O)N1c1ccc(Cc2ccc(N3C(=O)C=CC3=O)cc2)cc1
active: [8] 5.09 µM

Cc1ccc(S(=O)(=O)C(I)I)cc1
active: [8] 8.61 µM

O=C=NCc1cccc(CN=C=O)c1
inactive: [8]

CN(C(=O)C(F)(F)C(F)(F)C(F)(F)F)[Si](C)(C)C
inactive: all assays above

C=CC(=O)OCCC(F)(F)C(F)(F)C(F)(F)C(F)(F)F
active: [3] 25 µM and 21.5 µM
inactive: all other assays above

Cc1cnccn1
inactive: [8]

Cc1cc(O)c(C(C)(C)C)cc1C(C)(C)C
active: [8] 7.48 µM

CCN(CC)c1ccc(N=Nc2ccccc2)cc1
inactive: [8]

CC1=CC2C3C=CC(C3)C2C1C (centres undefined)
inactive: [8]

O=C(O)C(F)(F)C(F)(F)C(F)(F)OC(F)(F)F
inactive: all assays above

O=C(O)C(F)(F)OC(F)(F)C(F)(F)OC(F)(F)C(F)(F)OC(F)(F)F
inactive: all assays above

OCC(F)(F)C(F)(F)C(F)(F)C(F)(F)C(F)(F)C(F)(F)CO
inactive: all assays above

Cc1cc(C)c(O)c(C(C)(C)C)c1
active: [8] 36.4 µM

CC(C)(C)c1cc(CCC(=O)NCCCCCCNC(=O)CCc2cc(C(C)(C)C)c(O)c(C(C)(C)C)c2)cc(C(C)(C)C)c1O
inactive: [8]

NC(O)(C(F)(F)F)C(F)(F)F
inactive: all assays above

FC(F)(F)C(F)(F)C(F)(F)C(F)(F)C(F)(F)C(F)(F)CC[Si](Cl)(Cl)Cl
inactive: all assays above

Brc1nc2ccccc2s1
inactive: [8]

CCOC(C=C(C)CCC=C(C)C)OCC
active: [8] 20 µM

NC(=O)C(F)(F)C(F)(F)C(F)(F)F
inactive: all assays above

O=C(Cl)C(F)(F)C(F)(F)C(F)(F)C(F)(F)C(F)(F)C(F)(F)F
inactive: all assays above

Nc1cc([N+](=O)[O-])cc(Cl)c1O
inactive: [8]

Cc1ccc(O)c(-n2nc3ccccc3n2)c1
inactive: [8]

CCN=C1C=CC(=C(c2ccc(N(CC)CC)cc2)c2ccc(N(CC)CC)cc2)c2ccccc21
inactive: [2] | [6]
active: [3] 704 nM and 1.12 µM | [4] 1.64 µM and 1.56 µM | [6] 2.34 µM

O=C=Nc1cccc2c(N=C=O)cccc12
inactive: [8]

CO[Si](C)(CCC(F)(F)C(F)(F)C(F)(F)C(F)(F)C(F)(F)C(F)(F)F)OC
inactive: all assays above

C[C@]12CC[C@H]3C(=CCc4cc(O)ccc43)[C@@H]1CCC2=O
inactive: [8]

CCN(CC)c1ccc(C=O)c(O)c1
active: [8] 20 µM

O=C(c1ccccc1)c1ccc(O)cc1O
inactive: [8]

CC(C)CCCC(C)CCO (centres undefined)
inactive: [8]

O=C(O)CCC(F)(F)C(F)(F)C(F)(F)F
inactive: all assays above

O=C1c2c(O)ccc(Nc3ccc(CCO)cc3)c2C(=O)c2c([N+](=O)[O-])ccc(O)c21
active: [8] 32.3 µM
